Experimental data from the supplement of paper PMC6992640.
± gives the standard deviation of the averaged measurements.

What was measured:
Assay in all cases: cell viability (% of vehicle); higher = less cytotoxic
Conditions in all cases: 10 µM; 72 h
[1] = test system: HCI01 (cells of a triple-negative basal-like breast cancer xenograft)
[2] = test system: HCI03 (cells of an ER-positive luminal breast cancer xenograft)
[3] = test system: HCI09 (cells of a triple-negative luminal androgen receptor type breast cancer xenograft)
[4] = test system: HCI11 (cells of an ER-positive luminal breast cancer xenograft)
[5] = test system: HCI13 (cells of an ER-positive luminal breast cancer xenograft)
[6] = test system: HCI16 (cells of a triple-negative basal-like breast cancer xenograft)
[7] = test system: UCD52 (cells of a triple-negative basal-like breast cancer xenograft)
[8] = test system: WHIM2 (cells of a triple-negative basal-like breast cancer xenograft)
[9] = test system: WHIM30 (cells of a triple-negative basal-like breast cancer xenograft)
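Note: PDX cells carrying CMV promoter-driven luciferase, viability read as total photon flux per second by IVIS imaging following D-luciferin, vehicle control 0.1% DMSO.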

Row | SMILES | cell viability [1] | cell viability [2] | cell viability [3] | cell viability [4] | cell viability [5] | cell viability [6] | cell viability [7] | cell viability [8] | cell viability [9]
1 | O=C(O)c1ccccc1O [Salicylic acid] | 106 ± 7.3 | 114 | 138 ± 62 | 116 | 99.1 ± 7 | 98.3 | 120 ± 16 | 95.1 ± 13 | 118 ± 23
2 | NC(=O)c1cn(Cc2c(F)cccc2F)nn1 [Rufinamide] | 93.3 ± 16 | 137 | 106 ± 14 | 99.1 | 103 ± 10 | 106 | 96.9 ± 3.1 | 93.3 ± 18 | 124 ± 1.8
3 | O=C([O-])Cc1ccccc1Nc1c(Cl)cccc1Cl.[Na+] [Diclofenac Sodium] | 94.9 ± 18 | 120 | 81.3 ± 5.4 | 73.9 | 105 ± 26 | 111 | 73.6 ± 8.9 | 90.2 ± 14 | 81.348 ± 0.07
4 | CCN1CCCC1CNC(=O)c1cc(S(N)(=O)=O)ccc1OC (stereo not drawn) [Levosulpiride] | 127 ± 9.1 | 126 | 99.33 ± 0.17 | 98.2 | 77.9 ± 5.7 | 134 | 93.9 ± 1.6 | 109 ± 7.3 | 100 ± 7.4
5 | COc1cc(Nc2nc3ccccc3nc2NS(=O)(=O)c2ccc(NC(=O)c3ccc(C)c(OC)c3)cc2)cc(OC)c1 | 86.4 ± 4.2 | 102 | 49.675 ± 0.011 | 86.9 | 66.9 ± 17 | 94.9 | 84.5 ± 8.2 | 54.3 ± 12 | 88.5 ± 24
6 | O=C1CCC(N2C(=O)c3ccccc3C2=O)C(=O)N1 (stereo not drawn) [Thalidomide] | 144 ± 7.8 | 129 | 101 ± 4.3 | 103 | 129 ± 15 | 114 | 102 ± 4.3 | 103 ± 19 | 145 ± 15
7 | Cc1[nH]c(=O)c(C#N)cc1-c1ccncc1 [Milrinone] | 124 ± 0.28 | 117 | 96.6 ± 32 | 102 | 98 ± 13 | 94 | 90.5 ± 4.6 | 101 ± 10 | 106 ± 18
8 | CC1OC(OC2C(CO)OC(OC3C(CO)OC(O)C(O)C3O)C(O)C2O)C(O)C(O)C1NC1C=C(CO)C(O)C(O)C1O (stereo not drawn) [Acarbose] | 112 ± 9.7 | 109 | 99 ± 8.6 | 88.2 | 117 ± 12 | 78.5 | 93.3 ± 9.7 | 86 ± 17 | 104 ± 29
9 | CC#CCn1c(N2CCCC(N)C2)nc2c1c(=O)n(Cc1nc(C)c3ccccc3n1)c(=O)n2C (stereo not drawn) [Linagliptin (BI-1356)] | 160 ± 22 | 108 | 95.4 ± 7.2 | 142 | 105 ± 6.1 | 179 | 136 ± 2.3 | 111 ± 1.3 | 167 ± 7.3
10 | CC(=O)N(CC(O)CO)c1c(I)c(C(=O)NCC(O)CO)c(I)c(C(=O)NCC(O)CO)c1I (stereo not drawn) [Iohexol] | 117 ± 33 | 116 | 96.5 ± 2.9 | 83.2 | 133 ± 9.7 | 122 | 101 ± 6.7 | 99.2 ± 2.7 | 95.9 ± 8.9
11 | CCN1CCN(c2cc3c(cc2F)c(=O)c(C(=O)O)cn3C2CC2)CC1 [Enrofloxacin] | 105 ± 14 | 106 | 99.9 ± 18 | 91.8 | 121 ± 8.5 | 111 | 124 ± 5.2 | 130 ± 18 | 80.5 ± 6.2
12 | Cl.NC(CO)C(=O)NNCc1ccc(O)c(O)c1O (stereo not drawn) [Benserazide HCl] | 95.9 ± 1.5 | 69.1 | 83.6 ± 6.1 | 44.9 | 79.2 ± 11 | 77.2 | 69.6 ± 8.5 | 96.3 ± 3.2 | 103 ± 4.4
13 | O=C1NC(=O)C(c2ccccc2)(c2ccccc2)N1 [Phenytoin] | 106 ± 8.9 | 151 | 105.6 ± 0.89 | 108 | 113 ± 16 | 129 | 99 ± 5.9 | 118 ± 16 | 160 ± 25
14 | Cc1cccc(Nc2ccncc2S(=O)(=O)NC(=O)NC(C)C)c1 [Torsemide] | 84.3 ± 43 | 140 | 95.4 ± 16 | 93.5 | 120 ± 21 | 127 | 106 ± 1.8 | 106 ± 1.5 | 171 ± 13
15 | CC(C)C1CCC(C(=O)NC(Cc2ccccc2)C(=O)O)CC1 (stereo not drawn) [Nateglinide] | 84.1 ± 62 | 131 | 76.3 ± 6.6 | 87.4 | 112 ± 18 | 110 | 94 ± 4.4 | 117 ± 19 | 122 ± 17
16 | CN1CCN2c3ccccc3Cc3ccccc3C2C1.Cl (stereo not drawn) [Mianserin HCl] | 124 ± 24 | 98.3 | 89.4 ± 4.5 | 95.9 | 90 ± 21 | 92.4 | 74.3 ± 4.9 | 73.1 ± 24 | 109 ± 3.4
17 | COC(=O)NC(C(=O)NC(Cc1ccccc1)C(O)CN(Cc1ccc(-c2ccccn2)cc1)NC(=O)C(NC(=O)OC)C(C)(C)C)C(C)(C)C.O=S(=O)(O)O (stereo not drawn) | 134 ± 8.2 | 135 | 74.8 ± 2.8 | 140 | 100 ± 5.6 | 138 | 113 ± 14 | 90 ± 6.2 | 148 ± 31
